Test results from PubChem BioAssay (NCATS).
Records with an inconclusive call do not appear. Active and inactive are the calls of the source. Calls come from the whole dose curve; as a rule, active = well fitted curve in the direction sought with a large enough effect; inconclusive = small, poorly fitted or top-dose-only effect, or another doubt; inactive = no such curve, though single readings can be large; an effect the other way counts as inactive or inconclusive.

Legend:
[1] = target: Cellular tumor antigen p53 (Homo sapiens) (UniProt P04637); experiment: Primary qHTS for small molecule compounds that upregulate eGFP-tagged delta133p53alpha (in N-terminal) cells. (AID 2060322); conditions: NCI-H358 eGFP-delta133p53alpha fluorescence, 24 h; activation: hits give high values;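 note: series mostly up to about 56 µM; 0% = DMSO vehicle and 100% = reference activator; nearly all actives have a fitted effect of over 75% in size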
Chain of Cellular tumor antigen p53 (Homo sapiens) (P04637 whole entry, looked up): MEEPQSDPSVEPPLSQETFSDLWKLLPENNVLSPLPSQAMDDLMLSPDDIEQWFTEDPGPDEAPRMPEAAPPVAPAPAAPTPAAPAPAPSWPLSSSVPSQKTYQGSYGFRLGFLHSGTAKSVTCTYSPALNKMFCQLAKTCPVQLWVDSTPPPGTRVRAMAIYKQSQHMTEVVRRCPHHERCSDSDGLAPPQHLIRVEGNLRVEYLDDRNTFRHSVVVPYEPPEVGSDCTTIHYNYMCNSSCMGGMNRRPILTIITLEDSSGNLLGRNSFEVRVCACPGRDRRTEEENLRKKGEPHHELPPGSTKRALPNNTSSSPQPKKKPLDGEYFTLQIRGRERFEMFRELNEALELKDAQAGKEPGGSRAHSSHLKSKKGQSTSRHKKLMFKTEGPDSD
Outline: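 NCI-H358 cells pre-induced 24 h with 10 ng/ml doxycycline to express N-terminal eGFP-delta133p53alpha, then dosed 24 h at 37C without doxycycline; fixed, Hoechst-stained, GFP intensity by laser scanning cytometry, normalized to DMSO (0%) and 57.5 uM 5-azacytidine (100%).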

[2] = target: Aldehyde dehydrogenase, mitochondrial (Homo sapiens) (UniProt P05091); experiment: qHTS for Inhibitors of the Aldehyde Dehydrogenase Family (ALDH2) Primary screen (AID 2061308);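 note: plate controls were vehicle for no effect and reference inhibitor for full effect; nearly all actives have a fitted effect of over 55% in size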
[3] = target: Retinaldehyde dehydrogenase 3 (Homo sapiens) (UniProt P47895); experiment: qHTS for Inhibitors of the Aldehyde Dehydrogenase Family (ALDH1A3) Primary screen (AID 2061315);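 note: plate controls were DMSO vehicle for no effect and reference inhibitor for full effect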

CCNC(=O)[C@@H]1CCCN1C(=O)[C@H](CCCN=C(N)N)NC(=O)[C@H](CC(C)C)NC(=O)[C@@H](C)NC(=O)[C@H](Cc1ccc(O)cc1)NC(=O)[C@H](CO)NC(=O)[C@H](Cc1c[nH]c2ccccc12)NC(=O)[C@H](Cc1cnc[nH]1)NC(=O)[C@@H]1CCC(=O)N1
inactive: activation [1] -6.33% | Potency [2] | Potency [3]

CCC(C)(O)C(O)C(=O)OCc1ccc(O[C@@H]2O[C@H](CO)[C@@H](O)[C@H](O)[C@H]2O)c(OC)c1 (some centres not stated)
inactive: activation [1] -5.36% | Potency [2] | Potency [3]

C/C=C/C=C/C=C/C(=O)OC1C=C(C=O)C(O)(C(=O)O)C2(C)CCCC(C)(C)C12 (configuration not stated)
inactive: activation [1] -9.92% | Potency [2] | Potency [3]

O=C(/C=C\c1ccc(O)cc1)N[C@@H](Cc1ccc(O)cc1)C(=O)O
inactive: activation [1] 17.9% | Potency [2] | Potency [3]

CC(C)NCCCn1c(Sc2cc3c(cc2I)OCO3)nc2c(N)ncnc21
inactive: activation [1] 10% | Potency [2] | Potency [3]

O=C(O)c1ccc(O)c2ncc(N3CCCN(CCc4cccc5ccccc45)CC3)cc12
inactive: activation [1] 21.2% | Potency [2] | Potency [3]

C=C(C)C(O)COc1ccc(CC(=O)O)cc1 (configuration not stated)
inactive: activation [1] 8.93% | Potency [2] | Potency [3]

CCC(C)C(=O)O[C@H]1[C@@H](O[C@H]2O[C@H](CO)[C@@H](O)[C@H](O)[C@H]2O)O[C@H](CO)[C@@H](O)[C@@H]1O (some centres not stated)
inactive: activation [1] 13.7% | Potency [2] | Potency [3]

COC(=O)C1=COC(OC2OC(CO)C(O)C(O)C2O)C2C1CC(OC(=O)C(O)CC(=O)O)C2C (configuration not stated)
inactive: activation [1] 10.7% | Potency [2] | Potency [3]
